The source of these data is PubChem BioAssay (NCATS).

This test is described as follows: qHTS drug screen for cell cycle checkpoint inhibitors in PARPi-resistant BRCA-mutant ovarian cancer cell lines. (AID 1963452). To be noted: PEO1/OlaR viability, CellTiter-Glo luminescence, 96 h; for Z-AUC: stronger effect = lower value. The source says: Women's Malignancies Branch, Center for Cancer Research (CCR),
National Cancer Institute (NCI), National Institutes of Health (NIH), Bethesda, MD
Poly (ADP-ribose) polymerase inhibitors (PARPis) have changed the treatment paradigm in breast cancer gene (BRCA) - mutant high-grade serous ovarian carcinoma (HGSC). However, most patients eventually develop resistance to PARPis, highlighting an unmet need for improved therapeutic strategies. Using high-throughput drug screens, we identified ataxia telangiectasia and rad3-related protein/checkpoint kinase 1 (CHK1) pathway inhibitors as cytotoxic and further validated the activity of the CHK1 inhibitor (CHK1i) prexasertib in PARPi-sensitive and -resistant BRCA-mutant HGSC cells and xenograft mouse models. CHK1i monotherapy induced DNA damage, apoptosis, and tumor size reduction. We then conducted a phase 2 study (NCT02203513) of prexasertib in patients with BRCA-mutant HGSC. The treatment was well tolerated but yielded an objective response rate of 6% (1 of 17; one partial response) in patients with previous PARPi treatment. […] BRCA reversion mutation in previously PARPi-treated BRCA-mutant patients was not associated with resistance to CHK1i.
Among others, 1082 oncology drugs, both approved and investigational, were prioritized based on their status in clinical trial development. […] Drugs with average Z-AUC values less than -1.0 in all three cell lines were classified as "hits" resulting in 151 oncology drug hits. The screen also confirmed cross-resistance between olaparib and other PARPis (rucaparib, niraparib, and talazoparib) in PARPi-resistant PEO1/OlaR and PEO4.
[1] G. L. Lin, K. M. Wilson, M. Ceribelli, B. Z. Stanton, P. J. Woo, S. Kreimer, E. Y. Qin, X. Zhang, J. Lennon, S. Nagaraja, P. J. Morris, M. Quezada, S. M. Gillespie, D. Y. Duveau, A. M. Michalowski, P. Shinn, R. Guha, M. Ferrer, C. Klumpp-Thomas, S. Michael, C. McKnight, P. Minhas, Z. Itkin, E. H. Raabe, L. Chen, R. Ghanem, A. C. Geraghty, L. Ni, K. I. Andreasson, N. A. Vitanza, K. E.Warren, C. J. Thomas, M. Monje, Therapeutic strategies for diffuse midline glioma from high-throughput combination drug screening. Sci. Transl. Med. 11, (2019).
[2] T. M. Yamamoto, A. McMellen, Z. L. Watson, J. Aguilera, R. Ferguson, E. Nurmemmedov, T. Thakar, G. L. Moldovan, H. Kim, D. M. Cittelly, A. M. Joglar, E. P. Brennecke, H. Wilson, K. Behbakht, M. J. Sikora, B. G. Bitler, Activation of Wnt signaling promotes olaparib resistant ovarian cancer. Mol. Carcinog. 58, 1770 - 1782 (2019).
PROTOCOL TABLE (as described by Inglese J, Shamu CE and Guy RK. 2007)
SEQUENCE No. (e.g., 1, 2, 3, etc.); […] (e.g., Cells, Incubation, Reagent, etc.); VALUE; DESCRIPTION.
1; Compounds; 20nL; 1536-well white tissue culture-treated plates.
2; Cells; 5 uL; PEO1, PEO4, and PEO1/OlaR cells at 600 cells per well.
3; Incubation; 96 hr; 37C, 95% humidity, 5% CO2.
4; Reagent; 3 uL; CellTiter-Glo (Promega).
5; Incubation; 15 min; room temperature.
6; Detection; Luminescence, PHERAstar (BMG Labtech) plate reader.
NOTES (numbers refer to Sequence numbers above)
1. MIPE 5.0 compounds were acoustically dispensed by Echo Acoustic Liquid Handler (Beckman Coulter Life Sciences). Each compound was plated at an 11-point concentration range with 1:3 dilution. Bortezomib, a proteasome inhibitor (final concentration, 20 uM), was used as a positive.
2. PEO1, PEO4, and PEO1/OlaR were trypsinized and dispensed in 5 uLof growth medium using a Multidrop Combi dispenser at a density of 600 cells per well to allow compounds to be present during the exponential growth phase.
3. Plates were incubated for 96 hours at standard incubator conditions and covered by a stainless steel gasketed lid to prevent evaporation.
4. Three microliters of CellTiter-Glo (Promega) were added to each well.
5. Plates were incubated at room temperature for 15 min with a stainless-steel lid in place.
6. Luminescence readings were taken using PHERAstar (BMG Labtech). […]
For orientation: In qHTS, concentration-response curves come from the screen itself.

Where [1] appears, read: measured here: PEO1 parental Z-AUC.

The source made the active and inactive calls. Calls follow the shape of the full dose curve.
Potency is read from the fitted curve at half-maximal effect.

On to `COc1ccc(S(=O)(=O)N(C(C)=O)c2ccccc2/C=C/c2cc[n+]([O-])cc2)cc1`, for which the Potency was 1100 nM (active). Also, under setting [1], the Z-AUC is -1.34. Besides, the Z-AUC (measured here: PEO4 Z-AUC) was -1.39.

Take `C[C@@H]1CC2C3C[C@H](F)C4=CC(=O)C=C[C@]4(C)[C@@]3(F)[C@@H](O)C[C@]2(C)[C@@]1(OC(=O)c1ccco1)C(=O)SCF` (some centres not stated): the Z-AUC is 0.16 (inactive). For the same compound, the Z-AUC under setting [1] worked out at 0.658. Also, the Z-AUC (measured here: PEO4 Z-AUC) was -0.282.

`CC[C@H](NC(=O)[C@H](C)NC)C(=O)N1C[C@@H](O)C[C@H]1Cc1c(-c2[nH]c3cc(F)ccc3c2C[C@@H]2C[C@H](O)CN2C(=O)[C@H](CC)NC(=O)[C@H](C)NC)[nH]c2cc(F)ccc12`: the Z-AUC is 1.52 (inactive). Moreover, under setting [1], the Z-AUC worked out at 1.38. In addition, for the setting “measured here: PEO4 Z-AUC”, the Z-AUC was 0.68.

As to `CCn1c(N)c(C(=O)NC)c(=O)c2ccc(C#C[C@@](C)(O)COC)nc21`, the Z-AUC is -0.226 (inactive). In addition, the Z-AUC under setting [1] is -0.662. Further, the Z-AUC (measured here: PEO4 Z-AUC) came out at 0.0317.

Regarding `Cc1ccc(-c2nn(C(C)(C)CNC(=O)c3ccncc3)c3ncnc(N)c23)cc1`, the Z-AUC is -0.525 (inactive). Also, the Z-AUC under setting [1] was -1.23. In addition, the Z-AUC (measured here: PEO4 Z-AUC) was -1.14.

Take `Cc1noc(-c2ccc(-c3ccc(C4(C(=O)O)CC4)cc3)cc2)c1NC(=O)O[C@H](C)c1ccccc1`: the Z-AUC was 1.39 (inactive). Moreover, the Z-AUC under setting [1] came to 1.53. For the same compound, the Z-AUC (measured here: PEO4 Z-AUC) came to 1.53.

With `CCc1ccc2nc(Nc3cc(Cc4ccccc4)nc(NC4CCC(O)CC4)n3)sc2c1` (configuration not stated), the Z-AUC was -0.86 (inactive). In addition, the Z-AUC under setting [1] was -0.737. Besides, the Z-AUC (measured here: PEO4 Z-AUC) was -0.703.

As to `CO[C@H]1/C=C/O[C@@]2(C)Oc3c(C)c(O)c4c(O)c(c(/C=N/N5CCN(C)CC5)c(O)c4c3C2=O)NC(=O)/C(C)=C\C=C\[C@H](C)[C@H](O)[C@@H](C)[C@@H](O)[C@@H](C)[C@H](OC(C)=O)[C@@H]1C`, the Z-AUC is 1.24 (inactive). Moreover, under setting [1], the Z-AUC worked out at 1.13. In addition, the Z-AUC (measured here: PEO4 Z-AUC) came to 1.29.

On to `C[C@H]1C[C@@H](n2c(Nc3ccc(OC(F)(F)F)cc3)nc3cc(CCC(=O)O)ccc32)CC(C)(C)C1`, for which the Z-AUC is 0.184 (inactive). Besides, the Z-AUC under setting [1] is 0.953. Besides, the Z-AUC (measured here: PEO4 Z-AUC) is 0.855.

As to `C=CC(=O)N[C@H]1CN(c2nc(Nc3cn(C)nc3OC)c3ncn(C)c3n2)C[C@@H]1F`, the Z-AUC is 0.581 (inactive). Further, under setting [1], the Z-AUC was determined as 0.0382. In addition, the Z-AUC (measured here: PEO4 Z-AUC) was found to be 0.231.

On to `CN1CCN(CCCNc2ncc(Cl)c(-c3cc4c(C(=O)NC5CC5)cccc4s3)n2)CC1`, for which the Z-AUC was -0.322 (inactive). For the same compound, under setting [1], the Z-AUC is -0.452. For the same compound, the Z-AUC (measured here: PEO4 Z-AUC) was -0.0901.

Consider `CCCS(=O)(=O)c1nc(NC2CC2)cc(-c2ccc3c(ccn3C3CC(C)(C)NC(C)(C)C3)c2)n1`, for which the Z-AUC is -1.38 (inactive). Moreover, the Z-AUC under setting [1] was -1.22. The Z-AUC (measured here: PEO4 Z-AUC) was -1.57.

With `C=CC(=O)Nc1cccc(Oc2nc(Nc3ccc(N4CCN(C)CC4)cc3)nc3ccsc23)c1`, the Z-AUC is -0.291 (inactive). The Z-AUC under setting [1] was -0.486. Further, the Z-AUC (measured here: PEO4 Z-AUC) is -0.146.

For `COC(=O)N[C@H](C(=O)N1CCC[C@H]1c1ncc(-c2ccc(-c3ccc(-c4cnc([C@@H]5CCCN5C(=O)[C@@H](NC(=O)OC)C(C)C)[nH]4)cc3)cc2)[nH]1)C(C)C`, the Z-AUC is -0.519 (inactive). Also, the Z-AUC under setting [1] was -0.789. Under “measured here: PEO4 Z-AUC”, the Z-AUC was -0.801.
